Measured values taken from the supplement of paper PMC6555819.

Key:
Assay in all cases: PBM binding z-score (relative to random genomic background probes); higher = stronger binding; sequences stand for … in GC…GCGATTGACAGCGTAGAATGAAGG
[1] = tested on: FXR:RXRa (NR concentration 270 nM, RXRa partner concentration 90 nM)
How it was run: (§1)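 Custom Agilent 4×180K protein-binding microarrays carried double-stranded probes, each with a 34-nt variable region. These regions held direct-repeat seeds, single-nucleotide variants, half-site ablations and random human genomic background sequences. Ligand-free nuclear receptor dimers were incubated on the arrays for 1 h, antibodies against each partner (one per run) detected binding, and scanned fluorescence was regression-normalized. Binding z-scores take the random background probes as reference.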

[2] = tested on: LXRa:RXRa (NR concentration 270 nM, RXRa partner concentration 90 nM)
How it was run: as §1

[3] = tested on: LXRa homodimer (NR concentration 270 nM)
How it was run: as §1

[4] = tested on: LXRb:RXRa (NR concentration 270 nM, RXRa partner concentration 90 nM)
How it was run: as §1

[5] = tested on: LXRb homodimer (NR concentration 270 nM)
How it was run: as §1

[6] = tested on: PPARa:RXRa (NR concentration 270 nM, RXRa partner concentration 90 nM)
How it was run: as §1

[7] = tested on: PPARg:RXRa (NR concentration 180 nM, RXRa partner concentration 90 nM)
How it was run: as §1

[8] = tested on: PPARg:RXRa 270nM:90nM, anti-RXR (NR concentration 270 nM, RXRa partner concentration 90 nM)
How it was run: as §1

[9] = tested on: PPARg:RXRa 30nM:10nM, anti-RXR (NR concentration 30 nM, RXRa partner concentration 10 nM)
How it was run: as §1

[10] = tested on: PPARg:RXRa 90nM:30nM, anti-RXR (NR concentration 90 nM, RXRa partner concentration 30 nM)
How it was run: as §1

Sequence	PBM binding z-score [1]	PBM binding z-score [2]	PBM binding z-score [3]	PBM binding z-score [4]	PBM binding z-score [5]	PBM binding z-score [6]	PBM binding z-score [7]	PBM binding z-score [8]	PBM binding z-score [9]	PBM binding z-score [10]
CGTCCAAGGTAAAGGTCAGTGAAAGAGACTCGAA	3.41	3.38	0.618	3.01	-0.119	4.54	5.24	6.05	3.76	5.72
CTCGAAAGGTCGTGATCAGGTGAGTATACCAAAC	5.37	3.83	0.129	3.24	0.0388	4.89	3.12	3.71	1.2	2.73
CCAACTGGGCCATCAGGTCATTGATATCAACGTT	1.54	0.836	0.987	1.56	-0.441	2.73	2.9	3.63	1.38	3.04
CCTAACAGGCCAGGGTCACTCAAGCATTTCGCTT	2.05	1.86	-0.195	2.38	-0.349	3.2	0.798	1.41	-0.181	0.356
CAAACTAGTTCACGAAAGGTCAAAGTCGAATGAC	6.34	7.45	7.18	6.48	2.77	5.65	4.37	5.37	2.24	4.32
AATACAGGGTCACCAGGCCAGAGTAGGTACGAAT	7.09	5.86	0.943	4.55	0.722	6.07	8.01	6.75	3.76	5.35
TAGCCTATGTCATTGGGCCAGTATAGTACGCATC	-0.278	-0.41	-0.519	-0.0433	-0.648	0.0352	0.577	0.178	0.0263	0.065
TCTCGGAGGACACGAAATGTCAGAGCTCGACATC	0.755	0.358	-0.2	0.313	-0.55	0.168	0.208	1.09	2.37	1.62
TCGAGTAGGTTAGGGGCATTCACAATGGCGTCGA	0.495	0.167	-0.286	0.973	-0.112	1.38	1.01	1.84	1.59	1.94
TAGCCTAGTTCAGATCGGGCCAGTATACGCTATA	-0.29	-0.351	-0.598	-0.308	-0.592	-0.113	-0.019	-0.325	-0.538	-0.475
CGTCCCAGGTCAAAGGTCAGTGAAGAGATGACGG	7.79	6.36	2.98	6.02	0.888	7.24	10.8	9.06	8.62	9.26
CCTGCTAGGTCATGGTCATCTAATCTACAGTATG	3.56	2.73	0.055	1.89	-0.408	3.6	2.73	3.03	0.662	1.85
ATCGAAAAGTCGTGAGGTGAGTATACAGAAAGGC	0.379	0.127	-0.461	-0.0752	-0.13	0.351	0.623	-0.104	0.404	0.0436
ATAATGAGGTTACCAAAGATCAGGGAAACGCTTG	1.8	6.12	0.166	3.15	0.596	3.37	3.17	3	1.2	2.35
TCTGGTAGGTCAACGATGGTCAGCTAATCTGCTA	4.45	3.6	0.986	2.55	0.479	4.35	4.4	4.54	3.78	4.32
CGTCCCAGGTCAGCAGGTCAGTGAAAGCGACGTG	3.56	2.34	0.419	1.95	-0.0332	3.49	2.6	2.88	0.0912	1.51
ACTATTAGTTGACTTATGGCAACCGATACGACGC	0.061	0.293	0.179	0.682	0.995	0.117	1.04	0.488	0.748	0.352
TATACACGGTCAAAGGCCAGAGTACGAATGTCGA	1.3	3.22	2.75	0.929	1.43	2.04	3.99	4.34	2.65	4.3
CGTCCAAGGTCATAGGCGGTCAGTGAAGACAGAT	7.45	6.83	2.89	4.79	0.324	5.55	4.7	5.18	1.82	3.6
ACTCTTAGTTGACTTAGGGCAACCGATACGACGC	0.556	0.443	0.285	0.398	0.941	0.448	0.905	0.0993	0.38	0.299
GCTAGTTGGTCAGTAAAAGGCCACACACCGGTCG	-0.0469	-0.0882	-0.17	-0.23	-0.629	0.0643	0.521	0.122	-0.368	0.378
ACCTCTAGGTAAAGTTCAGTGAAAGATCGATAGA	0.698	1.23	0.94	0.893	0.102	1.58	1.08	2.32	0.584	1.63
ATCGAAAGGTCGACTAGGTGAGTATACACCGTTT	4.12	3.17	0.302	2.94	0.797	4.24	2.56	3.24	1.06	2.34
ATCGAAAGGTCGCCGAGGTGAGTATACACCGTTT	5.1	3.88	0.0507	3.11	0.601	5.12	3.84	4.39	1.55	2.85
